A number with no mark means an inactive call. Records with an inconclusive call do not appear. Activity calls are given as the source filed them. Unless noted, calls come from the whole dose curve; as a rule, active = well fitted curve in the direction sought with a large enough effect in the repeat runs; inconclusive = weak or mixed curves; inactive = no such curve, though single readings can be large; an effect the other way counts as inactive or inconclusive.

A short description of assay [1]: qHTS assay to identify small molecule antagonists of the estrogen related receptor (ERR) signaling pathway from Tox21 library - cell viability counter screen (AID 1224834). Note: nearly all actives have a fitted effect of over 30% in size. As to conditions: ERR reporter cells viability, CellTiter-Fluor, 17.5 h; series mostly up to 92.4 µM. Put shortly:
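ERR cells, 2,000/well; 6 h settle at 37 C/5% CO2; pin-tool compound transfer in DMSO; 17.5 h at 37 C; CellTiter-Fluor, 30 min; fluorescence intensity.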
(In general: In qHTS, concentration-response curves come from the screen itself.)

In assay [2] the target is Luciferin 4-monooxygenase (Photinus pyralis) (UniProt P08659). Kind of assay: qHTS assay to identify small molecule inhibitors of firefly luciferase (AID 1224835). Note: nearly all actives have a fitted effect of over 25% in size. Note: potency is the fitted concentration of half-maximal effect. The conditions noted are these: purified P. pyralis luciferase, luminescence inhibition; series mostly up to 115 µM. Put shortly:
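Inhibition of purified Photinus luciferase is measured by luminescence. Substrate levels (D-luciferin, ATP) sit at their KM values. Each compound is tested in a concentration series.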

Assay [3] is described as follows: qHTS assay to identify small molecule agonists of the constitutive androstane receptor (CAR) signaling pathway - cell viability counter screen (AID 1224836). Note: nearly all actives have a fitted effect of over 45% in size. The conditions noted are these: HepG2-CYP2B6-hCAR viability, CellTiter-Fluor, 23 h, PK11195 added to every well; series mostly up to 92.4 µM. Put shortly:
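HepG2 cells stably carrying hCAR and a CYP2B6-2.2kb reporter; 15-concentration compounds plus PK11195 (final 0.75 uM), 23 hr at 37 C/5% CO2. Viability read by CellTiter-Fluor fluorescence.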

Assay [4] is described as follows: qHTS assay to identify small molecule antagonists of the constitutive androstane receptor (CAR) signaling pathway - cell viability counter screen (AID 1224837). Note: nearly all actives have a fitted effect of over 45% in size. The conditions noted are these: HepG2-CYP2B6-hCAR viability, CellTiter-Fluor, 23 h, co-treated with 50 nM CITCO; series mostly up to 92.4 µM. Put shortly:
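Viability was measured with CellTiter-Fluor in a HepG2 line carrying stably transfected hCAR and a CYP2B6-2.2kb construct. Cells were exposed for 23 hr at 37 C to 15 compound concentrations with 50 nM CITCO as agonist.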

Assay [5] deals with Nuclear receptor subfamily 1 group I member 3 (Homo sapiens) (UniProt Q14994). Nature of the assay: qHTS assay to identify small molecule antagonists of the constitutive androstane receptor (CAR) signaling pathway (AID 1224838).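 Note: HepG2 cells stably expressing hCAR with CYP2B6 luciferase reporter stimulated by CITCO; nearly all actives have a fitted effect of over 40% in size.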 As to conditions: HepG2-CYP2B6-hCAR luciferase, CITCO-stimulated, 24 h; series mostly up to 92.4 µM. In outline:
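Antagonist mode used CITCO at a final 50 nM to activate CAR in human hepatoma HepG2 cells carrying stable hCAR and a 2.2 kb CYP2B6 promoter-luciferase construct. Compounds were tested at 15 concentrations over 24 h, with luminescence as the end point.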

Assay [6] in a line: qHTS assay to identify small molecule antagonists of the estrogen related receptor signaling pathway with the pleiotropic PPARgamma coactivator (PGC) from Tox21 10K library - cell viability counter screen (AID 1224840; active = well fitted cell-killing curve with a large enough effect in the repeat runs, not every such curve was filed as active; note: nearly all actives have a fitted effect of over 40% in size). The conditions noted are these: PGC/ERR reporter cells viability, CellTiter-Fluor, 17.5 h; series mostly up to 92.4 µM. In outline:
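Multiplexed viability counter screen in the PGC/ERR cell line: cells treated with DMSO-dissolved compounds for 17.5 hours at 37 C, then viability measured as CellTiter-Fluor fluorescence.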

A short description of assay [7]: qHTS assay to identify small molecule antagonists of the estrogen related receptor signaling pathway with the pleiotropic PPARgamma coactivator (PGC) from Tox21 10K library (AID 1224841; call rule not given here; note: actives are mostly falling curves and most rising ones were filed inactive; nearly all actives have a fitted effect of over 50% in size). As to conditions: PGC/ERR reporter cell line, ONE-Glo luciferase, 18 h; series mostly up to 92.4 µM. Put shortly: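 Steps: plate 2,000 PGC/ERR cells per well; incubate 6 h at 37 C with 5% CO2; transfer compounds from DMSO stocks by pin tool; incubate 18 h at 37 C; add One-Glo; measure luminescence 30 min later.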

Assay [8] is described as follows: qHTS assay to identify small molecule agonists of the estrogen related receptor signaling pathway with the pleiotropic PPARgamma coactivator (PGC) from Tox21 10K library (AID 1224842). Note: nearly all actives have a fitted effect of over 15% in size. The conditions noted are these: PGC/ERR reporter cell line, luciferase ONE-Glo, 18 h; series mostly up to 92.4 µM. In outline: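 Luminescence from One-Glo (30 min, room temperature) measured after PGC/ERR cells had 18 h at 37 C with pinned compound (23 nL in DMSO). Cells had been seeded at 2,000 per well and pre-incubated 6 h.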

Assay [9] is described as follows: qHTS assay to identify small molecule agonists of the hypoxia (HIF-1) signaling pathway - cell viability counter screen (AID 1224844; calls by dose curve; note: nearly all actives have a fitted effect of over 50% in size). As to conditions: HRE-bla ME-180 viability, CellTiter-Glo luminescence, 17 h; series mostly up to 76.8 µM. In outline: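 Cytotoxicity was measured in parallel with the HRE-driven beta-lactamase readout: after 17 hrs of compound exposure at 37C, HRE-bla ME-180 cells received CellTiter-Glo and luminescence was recorded 30 min later.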

Assay [10] is described as follows: qHTS assay to identify small molecule agonists of H2AX (AID 1224845; active = well fitted activation curve with a large enough effect in the signal ratio in the repeat runs, not every such curve was filed as active; the % refers to the signal ratio). As to conditions: CHO-K1 phospho-H2AX Ser139 HTRF, 3 h; series mostly up to 154 µM. Put shortly:
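Phospho-H2AX Ser139 measured by HTRF (ex 320 nm; em 665 and 620 nm) after 24 hr antibody incubation. Compounds, 15 concentrations, 0.76% DMSO, were applied to CHO-K1 cells for 3hr at 37C before lysis.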

Assay [11] is described as follows: qHTS assay to identify small molecule agonists of the hypoxia (HIF-1) signaling pathway (AID 1224846; active = well fitted activation curve with a large enough effect in the signal ratio in the repeat runs, not every such curve was filed as active; the % refers to the signal ratio). The conditions noted are these: HRE-bla ME-180 cells, beta-lactamase ratio, 17 h; series mostly up to 76.8 µM. Put shortly: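 Compounds from the Tox21 10K library, dissolved in DMSO, are tested for induction of a hypoxia response element–controlled beta-lactamase reporter in ME-180 cells. Exposure lasts 17 hrs at 37C after a 5 hr settling period, followed by CCF4-AM FRET substrate.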

Assay [12] in a line: qHTS assay to identify small molecule agonists of H2AX - cell viability counter screen (AID 1224847; calls by dose curve;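 note: wild-type CHO-K1 cells; top concentration of the series differs between compounds; nearly all actives have a fitted effect of over 30% in size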). The conditions noted are these: CHO-K1 viability, CellTiter-Glo luminescence, 3 h; series mostly up to 154 µM. Put shortly:
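CHO-K1 cells plated overnight at 37C, then exposed 3 h at 37C to compounds at 15 concentrations (0.76% DMSO final). Viability by CellTiter-Glo luminescence after 30 min at room temperature.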

A short description of assay [13]: qHTS assay to identify small molecule antagonists of the estrogen related receptor (ERR) signaling pathway from Tox21 library (AID 1224848). Note: nearly all actives have a fitted effect of over 50% in size. The conditions noted are these: ERR reporter cell line, luciferase antagonist mode, 18 h; series mostly up to 92.4 µM. In outline: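 Luciferase luminescence (ONE-Glo, 30 min room temperature) was the read-out. Cells of the NTP-supplied ERR line, 2,000 per well, were given 6 h at 37 C before compound addition in DMSO and 18 h exposure at 37 C.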

The nature of assay [14]: qHTS assay to identify small molecule agonists of the estrogen related receptor (ERR) signaling pathway from Tox21 library (AID 1224849; calls by dose curve; note: nearly all actives have a fitted effect of over 15% in size). As to conditions: ERR reporter cell line, ONE-Glo luciferase, 18 h; at 92.4 µM (top of the series) unless noted. Put shortly:
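Cells carrying the ERR reporter were plated and allowed to settle for 6 h, exposed to library compounds for 18 h at 37 C, then lysed with ONE-Glo and luminescence measured.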

Assay [15] is described as follows: qHTS RealTime-Glo MT Cell Viability Assay in HEK293 cells - 32 hour (AID 1224868). For activity change, negative = cytotoxic: top concentration of the series differs between compounds. Note: nearly all actives have a fitted effect of over 50% in size. Note: potency is the fitted concentration of half-maximal effect. The conditions noted are these: RealTime-Glo luminescence; series mostly up to 76.8 µM. Put shortly: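 HEK293 cells were seeded at 600 cells/well together with NanoLuc luciferase and cell-permeant prosubstrate, preincubated 5 h at 37 C/5% CO2, then given compound in DMSO by pintool. Luminescence from viable-cell prosubstrate reduction was read repeatedly over 40 h.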

A short description of assay [16]: A CellTox Green Cytotoxicity Assay to monitor cytotoxicity in HEK293 cells - 0 hour (AID 1224869). Note: nearly all actives have a fitted effect of over 50% in size. The conditions noted are these: CellTox Green fluorescence; series mostly up to 76.8 µM. Put shortly:
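Cells (HEK293, 600/well) and dye reagent are dispensed together. After 5 h at 37 C, 23 nL compound is pinned in. Plates stay at 37 C for 40 h with fluorescence read at 0h, 8h, 16h, 24h, 32h and 40h.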

The target in assay [17] is Nuclear receptor subfamily 1 group I member 3 (Homo sapiens) (UniProt Q14994). Kind of assay: qHTS assay to identify small molecule agonists of the constitutive androstane receptor (CAR) signaling pathway (AID 1224839). Note: nearly all actives have a fitted effect of over 15% in size. The conditions noted are these: HepG2 hCAR CYP2B6-luciferase, agonist mode, 24 h; series mostly up to 92.4 µM. Put shortly: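 HepG2 cells stably co-transfected with hCAR and a CYP2B6-2.2kb luciferase reporter; compounds at 15 concentrations with 0.75 uM PK11195 present. After 24 hr at 37 C, luciferase read by ONE-Glo luminescence.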

A short description of assay [18]: qHTS RealTime-Glo MT Cell Viability Assay in HepG2 cells - 24 hour (AID 1224867). Note: nearly all actives have a fitted effect of over 50% in size. As to conditions: RealTime-Glo luminescence; series mostly up to 76.8 µM. In outline: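 HepG2 cells were seeded at 600 cells/well together with NanoLuc luciferase and a cell-permeant prosubstrate, preincubated 5 h at 37 C/5% CO2, then pin-dosed with compounds in DMSO. Nonlytic luminescence from viable cells was read at each time point.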

The target of assay [19] is Thyrotropin receptor (Homo sapiens) (UniProt P16473). Kind of assay: qHTS assay to identify small molecule agonists of the thyroid stimulating hormone receptor (TSHR) signaling pathway (AID 1224843; calls by dose curve; note: nearly all actives have a fitted effect of over 45% in size). The conditions noted are these: TSHR-HEK293 cells, cAMP HTRF, agonist mode, 30 min; series mostly up to 92.4 µM. Put shortly: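 Agonist activity read as cAMP rise via d2/cryptate HTRF competition, 1 h room-temperature detection, in HEK293 cells expressing TSHR. Fifteen-point titrations, each run in triplicate, with a 30 min room-temperature incubation beforehand.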
% is set by controls: 0 for no effect and ±100 for the full control effect.

Sequence of Luciferin 4-monooxygenase (Photinus pyralis) (P08659 whole entry, looked up): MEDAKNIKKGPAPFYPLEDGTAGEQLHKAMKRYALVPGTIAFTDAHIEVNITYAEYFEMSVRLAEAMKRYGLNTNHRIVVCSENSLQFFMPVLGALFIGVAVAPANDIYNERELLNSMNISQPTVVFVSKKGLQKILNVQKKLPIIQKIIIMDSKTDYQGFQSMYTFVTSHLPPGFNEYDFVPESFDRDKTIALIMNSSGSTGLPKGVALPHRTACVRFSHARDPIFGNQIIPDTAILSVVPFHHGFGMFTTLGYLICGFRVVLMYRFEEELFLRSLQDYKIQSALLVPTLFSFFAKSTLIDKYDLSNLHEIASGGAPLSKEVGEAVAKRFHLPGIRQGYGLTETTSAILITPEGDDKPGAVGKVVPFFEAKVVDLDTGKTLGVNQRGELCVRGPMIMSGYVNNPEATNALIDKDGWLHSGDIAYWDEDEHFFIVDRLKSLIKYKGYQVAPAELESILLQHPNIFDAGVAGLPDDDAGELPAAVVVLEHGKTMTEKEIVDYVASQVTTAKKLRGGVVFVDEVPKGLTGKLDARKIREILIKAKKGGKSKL
Sequence of Nuclear receptor subfamily 1 group I member 3 (Homo sapiens) (Q14994 whole entry, looked up): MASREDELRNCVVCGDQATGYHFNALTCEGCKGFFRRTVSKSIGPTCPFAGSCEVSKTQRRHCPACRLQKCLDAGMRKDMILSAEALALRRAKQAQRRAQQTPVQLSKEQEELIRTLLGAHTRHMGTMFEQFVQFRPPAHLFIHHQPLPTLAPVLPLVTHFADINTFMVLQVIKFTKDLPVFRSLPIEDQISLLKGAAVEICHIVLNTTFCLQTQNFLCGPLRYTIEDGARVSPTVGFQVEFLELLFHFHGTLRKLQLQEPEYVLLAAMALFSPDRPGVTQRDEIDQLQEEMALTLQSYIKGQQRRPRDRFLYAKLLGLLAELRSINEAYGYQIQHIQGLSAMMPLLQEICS
Sequence of Thyrotropin receptor (Homo sapiens) (P16473 whole entry, looked up): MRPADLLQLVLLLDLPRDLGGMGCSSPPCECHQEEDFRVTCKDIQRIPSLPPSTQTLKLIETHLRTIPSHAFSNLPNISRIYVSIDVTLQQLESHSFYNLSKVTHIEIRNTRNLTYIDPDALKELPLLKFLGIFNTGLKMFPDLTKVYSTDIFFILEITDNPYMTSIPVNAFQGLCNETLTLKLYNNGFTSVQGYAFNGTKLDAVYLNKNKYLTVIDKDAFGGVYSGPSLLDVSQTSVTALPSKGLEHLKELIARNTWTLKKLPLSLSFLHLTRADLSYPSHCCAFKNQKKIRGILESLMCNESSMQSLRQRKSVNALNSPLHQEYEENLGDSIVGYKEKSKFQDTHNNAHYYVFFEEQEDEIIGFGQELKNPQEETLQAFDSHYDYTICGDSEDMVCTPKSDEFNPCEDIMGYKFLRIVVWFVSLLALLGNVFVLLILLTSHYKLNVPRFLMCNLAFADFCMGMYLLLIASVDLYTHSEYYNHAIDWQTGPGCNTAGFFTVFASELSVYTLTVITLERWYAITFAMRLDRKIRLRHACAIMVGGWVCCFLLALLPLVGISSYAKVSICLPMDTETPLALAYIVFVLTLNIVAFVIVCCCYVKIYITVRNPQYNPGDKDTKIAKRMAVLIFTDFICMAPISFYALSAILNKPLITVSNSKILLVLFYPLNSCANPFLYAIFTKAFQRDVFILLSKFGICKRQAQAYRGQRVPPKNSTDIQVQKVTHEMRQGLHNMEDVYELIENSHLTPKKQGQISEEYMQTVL

`CCOC(=O)C(C)Oc1ccc(Oc2nc3ccc(Cl)cc3o2)cc1` (centres undefined): the Potency result in assay [1], in assay [3], in assay [4], in assay [5], in [6] and in [7] was “inactive” throughout. The Potency result in [8], in assay [9], in assay [10], in assay [12], in [13] and in [16] was “inactive” throughout. Moreover, the Potency in assay [2] is 39.9 µM (active); in assay [15], 49 µM (active). For the same compound, the result in [11] was inactive. Further, the activity change, positive = activation in assay [14] was -11.6%.

In the case of `Nc1c(I)cc(I)c(C(=O)N(CCC(=O)O)c2ccccc2)c1I`, the Potency entry in assay [1], in assay [2], in assay [3], in assay [4], in [17] and in assay [6] was “inactive” each time. The Potency result in assay [9], in assay [10], in assay [12], in assay [18], in [15] and in assay [16] was “inactive” in each case. The result in [11] was inactive.

As to `O=[N+]([O-])c1cccc(S(=O)(=O)NCCNS(=O)(=O)c2cccc([N+](=O)[O-])c2)c1`, the Potency entry in assay [1], in [2], in assay [3], in [4], in [17] and in assay [6] was “inactive” in each case. For the same compound, the Potency entry in assay [7], in assay [8], in [9], in assay [10], in assay [12] and in assay [13] was “inactive” in each case. The Potency entry in assay [18], in assay [15] and in assay [16] was “inactive” throughout. In addition, in assay [11], the result was inactive. Besides, in assay [14], the activity change, positive = activation was -12.7% [at 42.5 µM].

Consider `Cc1cc(C(=C2C=CC(=Nc3ccc(S(=O)(=O)O)cc3S(=O)(=O)O)C=C2)c2ccc(Nc3ccc(S(=O)(=O)O)cc3)cc2)ccc1N`, for which the Potency entry in [1], in [3], in [4], in assay [5], in assay [17] and in assay [6] was “inactive” in each case. Also, the Potency entry in assay [9], in [12], in assay [18], in [15] and in [16] was “inactive” throughout. The Potency in [2] was 23.2 µM (active). In addition, the outcome in [11] was inactive.

On to `C=CCCCCCCCCCCCCCCCC`, for which the viability change, negative = cytotoxic in assay [1] is 0.934% [at 8.39 µM]; in [3] it was -0.127% [at 8.39 µM]; in assay [6], 2.55% [at 8.39 µM]. Further, in [2], the activity change, negative = inhibition was 0.644% [at 10.5 µM]. Also, the activity change, negative = cytotoxicity was 3.23% [at 8.39 µM] in assay [4], 3.26% [at 6.97 µM] in [9], 0.307% [at 14 µM] in assay [12] and 0.0094% [at 6.97 µM] in [18]. Moreover, the activation is -5.43% [at 8.39 µM] in assay [17], 0.156% [at 8.39 µM] in [8], -8.53% [at 8.39 µM] in assay [19] and 0.0723% [at 7.01 µM] in [11]. Further, the activity, negative = inhibition in assay [7] is -28.3% [at 8.39 µM]; in [13], 6.89% [at 8.39 µM]. For the same compound, in assay [10], the activation (H2AX phosphorylation) is -2.87% [at 14 µM]. Further, the activity change, positive = activation in assay [14] is 3.59% [at 8.39 µM]. In assay [15], the activity change, negative = cytotoxic is -11.9% [at 6.97 µM]. For the same compound, the cytotoxicity in assay [16] was -3.01% [at 6.97 µM].

As for `O=C1NCCN1`, the Potency entry in assay [1], in assay [2], in assay [3], in assay [4], in assay [6] and in assay [7] was “inactive” in each case. For the same compound, the Potency entry in [8], in [19], in [9], in assay [10], in assay [12] and in assay [13] was “inactive” each time. In addition, the Potency entry in [18], in [15] and in assay [16] was “inactive” each time. In addition, the result in assay [11] was inactive. In addition, the activity change, positive = activation in assay [14] was 2.98%.
